Source: PubChem BioAssay (several laboratories)
Shown are actives, neighbours in structure and some others; about 4.2% of the full set was active somewhere.
AHR activator: activators of human aryl hydrocarbon receptor. AHR-responsive luciferase reporter cells, luminescence. AID 2796. activation, % at 5 µM. 320,000 compounds, 2.5% hits. P35869; in the data active = activation above about 47%;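 also: 0% = vehicle wells and 100% = reference agonist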
esBAF inh: inhibitors of esBAF chromatin remodeling in mouse ES cells; reporter increase, % at 12.5 µM; 350,000 compounds, 2% hits; Bmi1-luciferase knock-in reporter, 24 h; 100% = twice the neutral-well signal; AID 602393; in the data active = activation above about 40%; inconclusive = no clear call, values can overlap the other calls;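 also: 0% = median of the plate's neutral control wells and 100% = double that signal; a rise in the Bmi1 reporter signal indicates esBAF inhibition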
Wnt act: Wnt/beta-catenin pathway activation; Wnt/beta-catenin reporter cell assay, activator, plate reader; activation, % at 9.35 µM; 300,000 compounds, 1.2% hits; AID 743398; in the data active = activation above about 30%, passing the limit was not always enough; inconclusive = no clear call, values can overlap the other calls;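 also: 0% = neutral control wells and 100% = positive control wells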
FXN GAA850 act: increases GAA850 frataxin promoter reporter activity; AID 540364; activation, % at 6 µM; 360,000 compounds, 0.56% hits; HEK293 lucGAA850 FXN promoter luciferase reporter, 24 h; percent of 10 µM SAHA response;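 active = activation above the average of all compounds screened plus 3 SD, cutoff fixed separately per campaign, cut at about 7.5% in these data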;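 also: 0% = DMSO wells and 100% = 10 µM SAHA wells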
MITF TRPM1 HTS: activators of MITF-driven TRPM1 promoter activity in SK-MEL-5 cells; SK-MEL-5 TRPM1-promoter luciferase, 24 h; % of positive control, neutral wells = 0; activation, % at 12.5 µM; 300,000 compounds, 0.75% hits; AID 588334;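 active = mean activation of at least 80% with every replicate also reaching 80%; inconclusive = mean reaches 80% but some replicate falls short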;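 also: 0% = neutral control wells and 100% = parthenolide positive control wells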
An asterisk follows results filed as active; ? = inconclusive; . = no result given.

SMILES	AHR activator	esBAF inh	Wnt act	FXN GAA850 act	MITF TRPM1 HTS
COc1cccc(COc2ccc3ccc(=O)oc3c2)c1	2.0	39.1	24.9	2.8	60.7
COc1ccccc1-n1c(-c2cccnc2)n[nH]c1=S	-1.7	12.5	.	4.6	4.2
O=C(/C=C/c1ccc(OC(F)F)cc1)Nc1cccc(S(=O)(=O)NC2=NCCCCC2)c1	-4.4	53.6*	8.2	3.4	10.7
COc1cc2cnc(-c3ccsc3)cc2cc1OC	48.8*	11.0	-2.3	5.4	-14.8
O=C(Nc1cc(S(=O)(=O)Nc2ccc(Cl)cc2)ccc1N1CCCCC1)c1ccc(F)cc1	1.0	-1.6	-0.1	2.4	12.5
O=C(C[C@@H]1CC[C@H]2[C@@H](COC[C@@H](O)CN2Cc2ccccc2)O1)NCCCN1CCOCC1	.	-3.5	.	.	.
Oc1ccc(/C=N/NC(=S)Nc2cccnc2)c(O)c1	60.1*	.	0.8	3.3	-12.0
CCOc1ccc(CNC(=O)Nc2ccccc2)cc1	5.3	47.4*	11.0	3.1	65.4
c1ccc(-c2nc(-c3cccnc3)n[nH]2)cc1	64.7*	.	5.1	.	.
COc1cccc(S(=O)(=O)Nc2ccc3c(c2)OC[C@H](C)NC[C@@H](C)[C@H](OC)CN(C)C3=O)c1	.	-5.6	.	.	.
CC(C)NC(=O)N(C)C[C@@H]1Oc2ccc(NC(=O)Nc3ccccc3)cc2C(=O)N([C@H](C)CO)C[C@H]1C	.	-4.3	.	.	.
C[C@@H]1CN([C@H](C)CO)S(=O)(=O)c2ccc(C3=CCCCC3)cc2O[C@H]1CN(C)C(=O)C1CCOCC1	.	6.0	.	.	.
O=C(Nc1ccc(C(=O)c2ccccc2)cc1)c1ccccc1	1.5	61.0*	50.5*	1.1	126.9*
NNC(=O)c1sc(-c2ccc(Cl)cc2)cc1N	47.8*	?	22.8	-0.2	48.2
C[C@H](CO)N1C[C@H](C)[C@@H](CN(C)Cc2ccc(F)cc2)Oc2ncc(C#Cc3cccnc3)cc2C1=O	.	-3.8	.	.	.
Nc1ccc(Cl)c(-c2nc3ncccc3o2)c1	0.2	?	-4.2	-0.3	38.3
O=C(CCC1CCCCC1)Nc1ccccc1O	-6.2	41.6*	25.0	4.1	94.9*
Cc1c(C(=S)Nc2ccccc2)cnn1-c1ccc([N+](=O)[O-])cc1	-7.3	.	.	1.1	14.2
O=[N+]([O-])c1cccc(/C=N/Nc2nc(C(Cl)(Cl)Cl)nc3ccccc23)c1	54.1*	.	.	2.0	-1.4
O=C(NCCCCCCNC(=O)c1ccccc1O)c1ccccc1O	4.0	6.3	-0.4	0.4	-10.8
CCc1cc2c(SC(C)C(=O)NC3CCCC3)ncnc2s1 (stereo not given)	10.3	-4.1	-2.4	1.4	-5.4
N#C[C@@H]1[C@H](c2ccccc2)[C@H](CO)N1C(=O)CCN1CCCCC1	.	0.2	.	.	.
COc1cccc2cc(C(=O)NCc3ccccc3Br)c(=O)oc12	-0.8	41.2*	9.2	0.7	6.8
Cc1cc(Cl)ccc1NC(=O)c1ccc2c(c1)OCO2	-0.8	77.1*	11.0	3.6	.
O=C(NC(=S)Nc1ccc2[nH]ncc2c1)c1ccccc1	13.4	66.2*	.	0.9	41.0
SMILES	AHR activator	esBAF inh	Wnt act	FXN GAA850 act	MITF TRPM1 HTS
O=C(N/N=C/c1ccc(Cl)cc1Cl)c1ccc2nc[nH]c2c1	9.0	27.6	3.2	2.8	1.8
Cc1cccc(C(=O)NNC(=O)c2cc3cc4ccccc4nc3s2)c1	74.4*	6.9	-0.3	2.4	.
N#C/C(=C\c1ccccc1)C(=O)Nc1ccccn1	-0.4	-4.8	0.2	0.9	9.8
C[C@@H]1CN([C@@H](C)CO)C(=O)Cc2cc(NC(=O)Cn3cnnn3)ccc2O[C@H]1CN(C)S(=O)(=O)c1cccs1	.	-5.4	.	.	.
CCOc1cccc(C(=O)NC(=S)Nc2ccccc2)c1	12.6	.	5.0	3.5	92.9*
CCC(C)c1ccc(NC(=O)c2cccnc2)cc1 (stereo not given)	37.5	50.3*	.	7.1	89.0*
Cc1ccsc1/C=C1\Oc2cc(O)ccc2C1=O	.	51.3*	0.0	1.8	.
CCN(CC)CCn1c2ccccc2c2nc3ccccc3nc21	63.6*	78.1*	3.1	6.6	.
C[C@@H]1CN([C@@H](C)CO)C(=O)c2cc(C#CC3(O)CCCC3)cnc2O[C@@H]1CN(C)C(=O)C1CCOCC1	.	-1.7	.	.	.
CCOC(=O)c1c(C)[nH]c(C)c1C(=O)Cn1nnc(-c2ccccc2C)n1	49.4*	.	-0.6	1.7	9.5
